Test system: SGK
Conditions: concentration: 1 μM, replicates: in singlicate; n = 1
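Note: KINOMEscan kinase panel screen.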

Compound	%Inh [%]
CN(c1ccc(NC(=O)Nc2cc(C(F)(F)F)ccc2F)cc1)c1ccnc(Nc2ccc(S(N)(=O)=O)cc2)n1 [GW809893]	1
Nc1ncnc2c1nc(-c1ccccc1)n2-c1ccccc1 [SKF-97293]	23
CN1CCN(CCCNc2nccc(-c3c(-c4ccc(F)cc4)nn4cc(C(F)(F)F)ccc34)n2)CC1 [GW621581]	12
O=C(Nc1cccc(-c2nn3ccccc3c2-c2ccnc(Nc3cccc(C(F)(F)F)c3)n2)c1)c1c(F)cccc1F [GSK292658]	11
COc1cc(Nc2nccc(N3CCC(NC(=O)Nc4cccc(C(C)=O)c4)C3)n2)cc(OC)c1OC (stereo not shown) [GSK1379753]	0
Cl.Cl.NCC(C(=O)Nc1cc(Br)c(-c2ccnc3[nH]ccc23)s1)c1ccccc1 (stereo not shown) [GSK1269851]	28
COc1ccc(Nc2nccc(NCCNC(=O)c3cc4ccccc4s3)n2)cc1 [GSK1379896]	0
Cc1ccc(F)c(C(=O)Nc2cccc(-c3nn4ccccc4c3-c3ccnc(Nc4cccc(F)c4)n3)c2)c1F [GSK361061]	11
Cl.Cl.NCC(NC(=O)c1cc(-c2ccccc2)c(-c2ccnc3[nH]ccc23)s1)c1ccccc1 (stereo not shown) [GSK1321561]	0
Cc1cccc(Nc2nc(N[C@H]3CCNC3)ncc2C(N)=O)c1.Cl [GSK2197149]	0
COc1cccc(C2=C(Nc3ccc(Cl)c(C(=O)O)c3)C(=O)NC2=O)c1 [SB-390769]	0
O=C(Nc1cccc(-c2nn3ccccc3c2-c2ccnc(Nc3cccc(F)c3)n2)c1)c1c(F)ccc(F)c1Cl [GSK357952]	10
COc1cccc(NC(=O)NC2CCN(c3ccnc(Nc4cc(OC)c(OC)c(OC)c4)n3)C2)c1 (stereo not shown) [GSK1379763]	0
O=c1[nH]cc(-c2ccc(N3CCOCC3)cc2)c2sc(-c3cn[nH]c3)cc12 [GSK2276055]	0
CC(C)(C)c1ccc2nccc(Nc3cccc(O)c3)c2c1 [GW856795]	15
COc1ccc(Nc2nccc(N3CCC(NC(=O)Nc4cccc(OC)c4)C3)n2)cc1 (stereo not shown) [GSK1379742]	3
CCS(=O)(=O)c1ccc(OC)c(Nc2nccc(-c3c(-c4cccc(NC(=O)c5c(F)cccc5F)c4)nn4ncccc34)n2)c1 [GSK326180]	0
CC(C)c1nc(-c2cccc(NS(=O)(=O)c3c(F)cccc3F)c2F)c(-c2ccnc(Nc3ccc(N4CCOCC4)nc3)n2)s1 [GSK2008607]	40
Fc1ccc(-c2ncn(C3CCNCC3)c2-c2ccnc(Oc3ccc(-c4ccccc4)cc3)n2)cc1 [SB-245391]	12

Compound	%Inh [%]
O=C(Nc1n[nH]c2cc(-c3ccoc3)ccc12)C1CC1 [SB-738481]	1
Nc1ncc(-c2cccnc2)c2scc(-c3ccc4c(c3)CCN4C(=O)Cc3ccccc3)c12 [GSK683281]	0
Nc1ncc(-c2ccc3nccc(-c4ccncc4)c3c2)cc1S(=O)(=O)N1CCOCC1 [GSK1627798]	0
C[C@@H]1CC[C@@H](C(=O)Nc2ccccc2)CN1c1cc(-c2ccc3c(N)n[nH]c3c2)nc(N)n1 [GSK2286062]	0
Cn1cc(-c2ccc3c(c2)CCN3C(=O)Cc2cccc(F)c2)c2c(N)ncnc21 [GSK2603358]	0
Cc1ccc(C(=O)N2CC[C@@H](O)C2)cc1-n1c(C)cc(OCc2ccc(F)cc2F)c(Br)c1=O	0
CN1CCN(Cc2cccc(-c3ccc4c(Nc5ccc(Oc6ccccc6)cc5)ccnc4c3)c2)CC1 [GW578342]	7
CN(C)S(=O)(=O)c1cc(-c2ccc3nccc(-c4cccc(S(N)(=O)=O)c4)c3c2)cnc1N [GSK1669921]	5
COc1cc(Nc2nccc(-c3c(-c4cccc(NC(=O)c5c(F)cccc5F)c4)nn4ncccc34)n2)cc(OC)c1OC [GSK327238]	0
COCCOCCOc1cc2ncc3c4ccc(C#N)cc4[nH]c3c2cc1OC	89
Cc1ccc(C(=O)Nc2ccc(Nc3ccnc4cc(-c5nccs5)ccc34)cc2O)cc1.Cl [GW494702]	11
CC(=O)N1CCN(c2ccc(Nc3nccc(-c4sc(C(C)C)nc4-c4cccc(NS(=O)(=O)c5cccc(Cl)c5)c4)n3)cn2)CC1 [GSK1660437]	16
COc1cccc(C(=O)Nc2cccc(Oc3ccc4nc(NC(=O)C5CC5)cn4n3)c2)c1	0
Cc1cccc(NC(=O)Nc2ccc(Oc3ncnc4ccn(C)c34)cc2)c1	0
Cc1ccc(S(=O)(=O)Nc2ccc(Nc3nccc(Nc4cccc5[nH]ncc45)n3)cc2)cc1 [GSK581271]	0
O=C(Nc1ccccc1F)NC1CCN(c2ccnc(Nc3ccc(F)cc3)n2)CC1 [GSK1379800]	0
Nc1n[nH]c2cnc(-c3ccccc3)cc12 [SB-642124]	74
c1ccc(-c2n[nH]cc2Nc2ccnc3ccccc23)nc1 [GW694077]	89

From publication PMC5540273 (PLoS ONE, 2017)
